Screens deposited in PubChem BioAssay by several laboratories.
Hits are enriched below; roughly 2.9% of the tested compounds scored in any of these assays.
RAM network inh: yeast RAM network inhibition | S. cerevisiae dse1pr::URA3 reporter, 5-FOA growth OD615, 2 d; analog-sensitive cbk1-as2 kinase mutant strain | hit rate 1.8% among 190,000 | inhibition, % at 50 µM | AID 868;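 active = inhibition above a set limit, 3 SD over mean compound inhibition, cut at about 8.4% in these data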;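 also: 0% = DMSO-only wells with no growth and 100% = 10 µM 1-NA-PP1 full growth; inhibition rescues growth on 5-FOA so higher OD means more RAM inhibition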
PG9 binder: binds the HIV-1 gp120 antibody PG9 | TR-FRET gp120-PG9 antibody binding | inhibition, % at 6.7 µM | hit rate 0.43% among 360,000 | AID 624416; in the data active = inhibition above about 8.5%
EP2 mod: modulates human prostaglandin E2 receptor EP2 signaling | P43116 | EP2-expressing cells, cAMP HTRF FRET, PGE2 co-stimulation | induction, % at 25 µM | hit rate 0.83% among 260,000 | AID 940;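 active = compounds whose cAMP rise, as percent of the full-agonist control response, exceeds 60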;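 also: rat C6 glioma line stably carrying human EP2 under a CMV promoter; the protocol text gives 20 µM as final concentration; 100% = response of wells given 1 µM PGE2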
SKN-1 inh: C. elegans SKN-1 inhibition; C. elegans VP596 Pgst-4::GFP/RFP ratio, acrylamide-induced, 24 h; inhibition, % at 21.8 µM; hit rate 0.49% among 360,000; AID 624304;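 active = interference check ratio from 0.5 to 1.5 plus GFP to RFP signal ratio inhibition reaching or exceeding a fixed threshold, cut at about 30% in these data, passing the limit was not always enough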
NR1D1 modulator: modulators of human Rev-erb alpha DNA binding; P20393; Rev-erbα–FITC-DNA binding, fluorescence polarization, 90 min; activity, % at 10 µM; hit rate 0.79% among 370,000;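 active = activity above about 14%, limit read from the data; passing the limit was not always enough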;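 also: 0% = DMSO wells with 35 nM protein and 100% = DMSO wells with 750 nM protein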
Target sequence (P20393 whole entry, looked up): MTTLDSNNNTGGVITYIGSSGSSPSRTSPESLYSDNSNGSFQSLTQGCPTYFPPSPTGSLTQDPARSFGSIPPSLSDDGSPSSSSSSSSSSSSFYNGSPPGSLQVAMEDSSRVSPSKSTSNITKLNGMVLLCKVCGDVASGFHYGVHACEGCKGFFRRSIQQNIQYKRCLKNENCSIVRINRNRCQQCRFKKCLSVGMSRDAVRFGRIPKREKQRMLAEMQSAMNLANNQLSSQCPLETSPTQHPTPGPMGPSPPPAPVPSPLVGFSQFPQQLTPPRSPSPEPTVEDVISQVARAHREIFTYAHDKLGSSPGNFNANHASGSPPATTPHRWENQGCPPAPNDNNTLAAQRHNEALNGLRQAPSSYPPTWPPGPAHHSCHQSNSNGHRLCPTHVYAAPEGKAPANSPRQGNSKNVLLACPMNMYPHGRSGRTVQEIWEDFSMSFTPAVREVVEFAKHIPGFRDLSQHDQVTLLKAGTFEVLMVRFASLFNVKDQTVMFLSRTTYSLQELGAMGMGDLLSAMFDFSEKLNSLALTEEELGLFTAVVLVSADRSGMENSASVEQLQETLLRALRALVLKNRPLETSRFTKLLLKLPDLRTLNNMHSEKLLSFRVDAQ
EP2 antag: EP2 receptor (human) inhibition; C6 glioma cells expressing human EP2, cAMP TR-FRET; cells stimulated with saturating PGE2; inhibition, % at 25 µM; hit rate 0.52% among 260,000;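 active = percent inhibition above 40 after rounding to a whole number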;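 also: rat C6 glioma host cells with rolipram phosphodiesterase inhibitor present; the protocol text gives 20 µM as final concentration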
Numbers without * were called inactive; . = not tested or not shown.

SMILES	RAM network inh	PG9 binder	EP2 mod	SKN-1 inh	NR1D1 modulator	EP2 antag
Cc1ccc(N2CCCC2=O)cc1S(=O)(=O)NC1(c2ccccc2F)CC1	.	.	-30	.	.	5
COc1ccc(-c2cc(C(=O)N3CCC4(CC3)NC(=O)c3ccccc3O4)[nH]n2)cc1	.	.	-93	.	.	4
CCc1ccc2c(c1)N(C[C@H](C)CN(C)C)c1ccccc1S2	.	.	-13	.	.	44*
CCc1c(C)sc2ncn3c(=O)[nH]nc3c12	.	.	-3	.	.	.
Cc1ccccc1-n1nnnc1SCc1csc(-c2ccccc2)n1	8.7*	0	-34	2	1	5
CC(C)N(C(=O)NC(c1ccc(F)c(F)c1)c1nccn1C)C(C)C (configuration not stated)	.	.	5	.	.	6
CCc1cc2ccccc2nc1SCC(=O)Nc1ccccc1C(F)(F)F	.	.	61*	.	.	5
O=c1cc(-c2ccccc2O)oc2cc(O)ccc12	.	.	4	.	.	14
Cc1ccc(NC(=O)CSc2nc(N)cc(=O)[nH]2)cc1S(=O)(=O)N1CCCCCC1	.	1	.	53*	3	.
COc1ccc(C(CC(=O)NCc2ccccc2)Sc2n[nH]c(-c3ccc(Cl)cc3)n2)cc1 (configuration not stated)	8.7*	1	19	1	0	8
COc1ccc(Nc2nc(C(=O)NCCCN3CCOCC3)cs2)cc1	1	-3	-2	33*	-3	7
COCCCN1C(=O)C(=O)/C(=C(\O)c2ccc(OC(C)C)c(C)c2)C1c1ccncc1 (configuration not stated)	.	.	-7	.	.	15
CCC(C)(C)n1nnnc1C(c1ccc(OC)cc1)N1CCN(C2CCCCC2)CC1 (configuration not stated)	.	.	-9	.	.	7
CCOC(=O)CSc1nc2ccc(NC(=O)CSc3nnnn3Cc3ccccc3)cc2s1	9.5*	1	-47	-19	5	16
COc1cc(C(=O)NCCNc2nc3c(C)c(C)ccc3cc2C#N)cc(OC)c1OC	.	-2	.	-5	3	.
COc1ccc(C(=O)Nc2nc3c(s2)Cc2cc(OC)ccc2-3)cc1	5	-1	-36	2	-6	9
Cc1ccc(C)n1-c1ccc(-c2nnc3n2CCCCC3)s1	1	6	28	-4	-5	59*
CCCCn1c(=O)[nH]c2nc3cc(N)ccc3nc2c1=O	3	-11	-16	-54	14	9
CC(=O)Nc1ccc(-n2nnnc2SCC(=O)NNC(=O)C2CCCCC2)cc1	.	.	-19	.	.	11
COC(=O)C1=C(C)NC(C)=C(C(=O)OC)C1c1ccc(O)c(OC)c1	.	.	19	.	.	10
COc1ccc(C)cc1S(=O)(=O)N1CCCCCC1	.	1	4	-10	-5	11
CCC(CN1CCC(C)CC1)NC(=O)Cc1ccc(S(N)(=O)=O)cc1 (configuration not stated)	.	.	-29	.	.	2
S=C1NC2(CCCCCC2)N=C1c1ccccc1	0	-1	50	6	5	5
COc1ccc(CCN2C(=O)c3[nH]nc(-c4ccccc4O)c3C2c2ccccc2)cc1OC (configuration not stated)	11*	1	-2	-5	1	4
CN(C)c1cccc(O)c1	.	0	.	47*	0	.
SMILES	RAM network inh	PG9 binder	EP2 mod	SKN-1 inh	NR1D1 modulator	EP2 antag
COC(=O)c1c(C)nc2c(c(SC)nn2-c2ccccc2)c1N	6	1	63*	-9	6	12
Cc1ccc(O)c(-c2cc(C(=O)Nc3ccc(S(=O)(=O)N4CC(C)OC(C)C4)cc3)[nH]n2)c1 (configuration not stated)	8.9*	1	-11	3	-7	13
Cc1cc(C(=O)Nc2ccccc2)c(C)o1	-1	-1	-14	-12	0	.
CCOc1ccc(-c2c(C)sc3ncn(CC(=O)Nc4ccccc4OC)c(=O)c23)cc1	.	.	12	.	.	6
Cc1cccc(OCc2nnc(SCC(=O)N3CCCCC3)o2)c1	.	0	.	-17	-1	.
Cc1nc(NC(=O)CSc2nnc(-c3ccoc3C)n2Cc2ccccc2)sc1C	.	.	3	.	.	8
COCCOC(=O)c1c(NC(=O)CN2CCCc3ccccc32)sc(C(N)=O)c1C	11*	2	-1	10	7	14
O=C(NCCCO)C1CCN(S(=O)(=O)c2ccccc2)CC1	.	.	20	.	.	14
Nc1cc2c(cc1Cl)-c1ccccc1C2	.	0	.	49*	-1	.
CCN1C(c2ccccc2)=C(c2ccccc2)S/C1=C\C=C1/SC(=S)N(C)C1=O	.	-1	.	50*	-11	7
Cn1c(-c2ccc(CN3CCCCC3)o2)nc2ccccc21	3	-1	29	36*	10	.
CC(C)c1ccc(N(CC(=O)NCC2CCCO2)S(C)(=O)=O)cc1 (configuration not stated)	.	.	-28	.	.	15
CN(CCc1ccccn1)c1ccc2c(c1)Cc1ccccc1-2	.	.	-57	.	.	52*
Cc1ccc(NC(=O)CSc2nc(-c3ccco3)cc(C(F)(F)F)n2)cc1C	4	-1	14	-9	7	9
CCOC(=O)c1c(-c2ccc(C)o2)csc1NC(=O)CN1CCC(C(N)=O)CC1	2	0	-14	7	0	2
O=C(COc1ccccc1Cl)Nc1ccc2c(c1)OCCO2	2	0	64*	16	1	18
COc1ccc(CN(C#N)c2nc(SC)nc(N(C)C)n2)cc1	11*	-3	-2	1	-5	7
O=C(CSc1c(Cl)cccc1Cl)N1CCC(c2nc3ccccc3s2)CC1	9.4*	-1	-44	10	0	31
COc1ccccc1C(=O)Nc1ccc(Br)c2cccnc12	.	-1	.	39*	0	.
COc1ccc(-c2cc(C(F)(F)F)nc(SCCC(=O)N3CCCC3)n2)cc1	8.8*	-1	-81	-7	9	6
CCc1ccccc1NC(=S)N(Cc1ccco1)Cc1cc2cc(C)ccc2[nH]c1=O	.	.	87*	.	.	9
Cc1ccc(C(=O)Nc2ccccc2Sc2ccccc2)cc1	1	-1	49	1	-3	8
COc1ccc(C(C)C)cc1S(=O)(=O)N1CCN(c2ccccc2)CC1	11*	-3	-20	7	3	5
O=C(Nc1ccc2c(c1)CN(Cc1ccco1)CC2)C1CCCO1 (configuration not stated)	.	0	.	37*	6	.
